{
  "source": "PubChem BioAssay (NCI)",
  "note": "The panel holds about 83,000 compounds, 20% with a hit somewhere; the sample as a whole holds those more often.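 Single-dose data. Exposure time 48 hours. Values below 10 considered active.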 Unmarked numbers belong to inactive results. Active and inactive are the calls of the source.",
  "data": [
    {"test_system": "MCF7 breast", "assay": "NCI-60 one-dose screen, 48 h (100 = growth as untreated, 0 = no growth, -100 = all killed)", "conditions": "10 µM unless noted", "values": [
      {"smiles": "Cc1cc(S(=O)(=O)/N=C(\\N)n2nc(C)c(C)c2C)c(SCc2ccccc2)cc1Cl", "growth": "70.8%"},
      {"smiles": "CS(=O)(=O)Nc1cncc(-c2ccc3ncnc(Nc4cncc(Cl)c4)c3c2)c1", "growth": "55.6%"},
      {"smiles": "CC(C)(Sc1cc(C(C)(C)C)c(OC(=O)CCCC(=O)O)c(C(C)(C)C)c1)Sc1cc(C(C)(C)C)c(OC(=O)CCCC(=O)O)c(C(C)(C)C)c1", "growth": "30%"},
      {"smiles": "COc1cc2c(c(OC)c1OC)CCC(c1cccc(NC(=O)c3ccc(Br)cc3)c1)O2", "note": "(stereo not given)", "growth": "73.2%"},
      {"smiles": "COc1ccc(CNc2c3ccccc3nc3ccccc23)cc1", "growth": "12.6%"},
      {"smiles": "N#CSc1c[nH]c2cccc(/C=C/C(=O)/C=C(/C=C/c3cccc4[nH]cc(SC#N)c34)OB(F)F)c12", "growth": "-22.6% (active)"},
      {"smiles": "CC1=NC2=Nn3c(c4cnn(-c5ccccc5)c4n/c3=N\\N)NN2C(c2ccccc2)=C1", "growth": "87.8%"},
      {"smiles": "COc1ccc(\\C=N/N=C(N)/C(N)=N\\N=C/c2ccc(OC)cc2)cc1", "growth": "104%"},
      {"smiles": "NC(=O)c1cccc(-n2ccc3cc(NC(=O)c4ccc(N5CCOCC5)c(C(F)(F)F)c4)ccc32)n1", "growth": "57.1%"},
      {"smiles": "COc1ccc(-c2nc3cc(C(=O)NCc4ccccc4)ccc3n2C2CCCCC2)cc1", "growth": "76.6%"},
      {"smiles": "CN(C)CC(C)(C)C(=O)/C=C/c1ccccc1", "growth": "-13.6% [25 µM] (active)"},
      {"smiles": "C=CCn1c(SCC(=O)Nc2ccc(C(=O)/C=C/c3ccc(Cl)cc3)cc2)nnc1-c1ccc(Br)cc1", "growth": "13.4%"},
      {"smiles": "Cc1cn(-c2cc(NC(=O)c3cccc(C#Cc4cccc5[nH]nc(N)c45)c3)cc(C(F)(F)F)c2)cn1", "growth": "34.2%"},
      {"smiles": "Oc1c(I)cc(I)cc1CNCCN(Cc1ccccn1)Cc1ccccn1", "growth": "-6.6% (active)"},
      {"smiles": "C=CC[Se]C(=O)Cc1c(C)n(C(=O)c2ccc(Cl)cc2)c2ccc(OC)cc12", "growth": "-4.29% (active)"},
      {"smiles": "CCC(=C(c1ccc(OCCN2CCCCC2)cc1)c1ccc(OCCN2CCCCC2)cc1)c1ccc(Cl)cc1", "growth": "-79.9% (active)"},
      {"smiles": "Cc1ccc(/C=C2\\COc3ccc(O)cc3C2=O)cc1", "growth": "12.8%"},
      {"smiles": "COc1cc2nc3cc([N+](=O)[O-])ccc3c(NCCNCC(C)O)c2cc1OC", "note": "(stereo not given)", "growth": "-13.3% (active)"},
      {"smiles": "O=C(NNC(=O)c1ccc(NC(=O)c2ccccn2)cc1)Nc1ccc([N+](=O)[O-])cc1", "growth": "95.7%"},
      {"smiles": "O=C(Nc1ccc(Oc2cccc(F)c2)c(Cl)c1)c1cccnc1", "growth": "19.6%"},
      {"smiles": "CCCc1c(OC(=O)c2ccccc2)nc2[nH]c(=O)sc2c1C", "growth": "92.9%"},
      {"smiles": "CCCCCN1C(=O)/C(=c2\\sc3n(c2=O)C2C(NN=3)N(CC)C(=O)N2CC)c2ccccc21", "note": "(stereo not given)", "growth": "12%"},
      {"smiles": "CCOC(=O)c1cc(C)n(-c2ccc(C(=O)O)cc2)c1C", "growth": "67.1%"},
      {"smiles": "O=C1NC(=O)C(Cc2ccc(OCc3ccc(-c4ccc(Cl)cc4Cl)cc3)cc2)S1", "note": "(stereo not given)", "growth": "28.5%"},
      {"smiles": "CC/C=C\\C[C@H](O)C/C=C1/C(=O)C=C[C@@H]1C/C=C\\CCCC(=O)N(C)C", "growth": "7.79% (active)"},
      {"smiles": "NC(=O)CSc1oc(-c2ccccc2)nc1S(=O)(=O)c1ccc(Br)cc1", "growth": "75%"},
      {"smiles": "COc1cc(-c2nccc3[nH]c(-c4ccc5cc[nH]c5c4)nc23)cc(OC)c1OC", "growth": "2.12% (active)"},
      {"smiles": "Cc1nc2sc(C(=O)Nc3cccc(Br)c3)c(N)c2cc1C(O)c1ccccc1", "note": "(stereo not given)", "growth": "21.9%"},
      {"smiles": "CC(C)c1ccc(Cc2cnc(NC(=O)c3cc(Br)cs3)s2)cc1", "growth": "11.7%"},
      {"smiles": "Cc1ccc(-c2nc([P+](c3ccccc3)(c3ccccc3)c3ccccc3)c(S(=O)(=O)c3ccc(C)cc3)o2)cc1", "growth": "13.5%"},
      {"smiles": "COC(CC(F)F)c1cn(S(=O)(=O)c2ccc(C)cc2)c2ccccc12", "note": "(stereo not given)", "growth": "13.6%"},
      {"smiles": "Cc1ccc(C[P+](c2ccccc2)(c2ccccc2)c2ccccc2)cc1", "growth": "10.9%"},
      {"smiles": "Cn1cc(-c2nonc2-c2cn(C)c3ccccc23)c2ccccc21", "growth": "19.4%"},
      {"smiles": "CC1=C2[C@@H](CC1)[C@]1(C)O[C@@](C(C)C)(C[C@H]1OC(=O)[C@H](C)O)[C@H]2OC(=O)/C=C/c1ccccc1", "growth": "81.6%"},
      {"smiles": "Cc1c(-c2ccc(O)cc2)n(Cc2ccc(OCCN3CCCCCC3)cc2)c2ccc(O)cc12", "growth": "11.6%"},
      {"smiles": "CCOC(=O)C(=O)C(C(=O)OCC)c1ccccc1", "note": "(stereo not given)", "growth": "101%"},
      {"smiles": "CS(=O)(=O)c1ccc(-c2cnn3ccc(-c4cccc(S(=O)(=O)C5CC5)c4)nc23)cc1", "growth": "18%"},
      {"smiles": "O=S(=O)(NCCNc1nccc(-c2c(-c3ccc(F)c(O)c3)nc3occn23)n1)c1ccc(Cl)cc1", "growth": "71.6%"},
      {"smiles": "Nc1n[nH]c2cccc(C#Cc3cccc(NC(=O)c4cc(F)cc(C(F)(F)F)c4)c3)c12", "growth": "68.4%"},
      {"smiles": "N#Cc1nc(-c2ccc(F)cc2)oc1S(=O)(=O)N1CCOCC1", "growth": "30.4%"}
    ]}
  ]
}
